The nature of assay [1]: A CellTox Green Cytotoxicity Assay to monitor cytotoxicity in HepG2 cells - 24 hour (AID 1224878). Also: % is scaled to controls: 0 for no effect and ±100 for the full control effect; nearly all actives have a fitted effect of over 45% in size. The method, boiled down:
(§1)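 First, HepG2 cells (600/well) mixed with reagent were plated; second, after 5 h at 37 C they received compounds via pintool; third, fluorescence was measured at 0 h through 40 h at 8 h intervals.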

The nature of assay [2]: A CellTox Green Cytotoxicity Assay to monitor cytotoxicity in HepG2 cells - 40 hour (AID 1224879). Also: % is scaled to controls: 0 for no effect and ±100 for the full control effect; nearly all actives have a fitted effect of over 40% in size. The method, boiled down:
as §1

The nature of assay [3]: A CellTox Green Cytotoxicity Assay to monitor cytotoxicity in HEK293 cells - 32 hour (AID 1224881). Also: % is scaled to controls: 0 for no effect and ±100 for the full control effect; nearly all actives have a fitted effect of over 40% in size. In outline: (§2)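 Dead-cell fluorescence measured kinetically: asymmetric cyanine dye, HEK293, 600 cells/well, 5 h settle, 23 nL cpd/DMSO, 37 C, reads 0–40 h every 8 h.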
Assay [4] in a line: A CellTox Green Cytotoxicity Assay to monitor cytotoxicity in HepG2 cells - 0 hour (AID 1224882). Also: % is scaled to controls: 0 for no effect and ±100 for the full control effect; nearly all actives have a fitted effect of over 35% in size. The method, boiled down:
as §1

A short description of assay [5]: A CellTox Green Cytotoxicity Assay to monitor cytotoxicity in HepG2 cells - 32 hour (AID 1224883). Also: % is scaled to controls: 0 for no effect and ±100 for the full control effect; nearly all actives have a fitted effect of over 50% in size. The method, boiled down: as §1
The nature of assay [6]: A CellTox Green Cytotoxicity Assay to monitor cytotoxicity in HEK293 cells - 8 hour (AID 1224884). Also: % is scaled to controls: 0 for no effect and ±100 for the full control effect; nearly all actives have a fitted effect of over 35% in size. In outline:
as §2

A short description of assay [7]: qHTS RealTime-Glo MT Cell Viability Assay in HepG2 cells - 16 hour (AID 1224885). Also: % is scaled to controls: 0 for no effect and ±100 for the full control effect; nearly all actives have a fitted effect of over 50% in size. The method, boiled down:
(§3)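 Viability was tracked continuously by NanoLuc luminescence from prosubstrate reduced by living HepG2 cells, at successive time points over 40 h of compound exposure. Cells with reagent were preincubated 5 h at 37 °C before compound addition.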
For orientation: qHTS replaces the single test concentration by a dilution series.

The nature of assay [8]: qHTS RealTime-Glo MT Cell Viability Assay in HEK293 cells - 24 hour (AID 1224886). Also: top concentration of the series differs between compounds; % is scaled to controls: 0 for no effect and ±100 for the full control effect; nearly all actives have a fitted effect of over 50% in size. The method, boiled down:
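Viability tracked continuously by luminescence as live cells reduce a prosubstrate for NanoLuc; HEK293 cells preincubated 5 h, compound-treated at 37 C, and read at 0, 8, 16, 24, 32 and 40 h.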

The nature of assay [9]: qHTS RealTime-Glo MT Cell Viability Assay in HEK293 cells - 8 hour (AID 1224887). Also: top concentration of the series differs between compounds; % is scaled to controls: 0 for no effect and ±100 for the full control effect; nearly all actives have a fitted effect of over 50% in size. The method, boiled down:
(§4)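 600 HEK293 cells per well, dispensed already mixed with RealTime-Glo MT reagents. Compound dosing came 5 h later. The same wells were read for luminescence at 0, 8, 16, 24, 32 and 40 h of exposure at 37 C.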

Assay [10] in a line: A CellTox Green Cytotoxicity Assay to monitor cytotoxicity in HEK293 cells - 16 hour (AID 1224888). Also: % is scaled to controls: 0 for no effect and ±100 for the full control effect; nearly all actives have a fitted effect of over 35% in size. In outline: as §2
The nature of assay [11]: qHTS RealTime-Glo MT Cell Viability Assay in HepG2 cells - 0 hour (AID 1224889). In outline:
as §3

Assay [12] can be described thus: A CellTox Green Cytotoxicity Assay to monitor cytotoxicity in HepG2 cells - 8 hour (AID 1224890). Also: % is scaled to controls: 0 for no effect and ±100 for the full control effect; nearly all actives have a fitted effect of over 45% in size. In outline:
as §1

Assay [13] is described as follows: qHTS assay to identify small molecule antagonists of the estrogen receptor alpha (ER-alpha) signaling pathway using the BG1 cell line in the presence of 0.1 nM 17-beta-estradiol - cell viability counter screen (AID 1259241). Also: % is scaled to controls: 0 for no effect and ±100 for the full control effect; nearly all actives have a fitted effect of over 40% in size. The method, boiled down: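 Live-cell protease activity (CellTiter-Fluor fluorescence, 30 min) was read in the same wells after VM7Luc4E2 cells had been exposed to compounds with 0.1 nM 17beta-estradiol for 22 hr at 37C.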

Assay [14] is described as follows: qHTS assay to identify small molecule antagonists of the androgen receptor (AR) signaling pathway using the MDA cell line in the presence of 0.5 nM R1881 - cell viability counter screen (AID 1259242). Also: % is scaled to controls: 0 for no effect and ±100 for the full control effect; nearly all actives have a fitted effect of over 45% in size. The method, boiled down: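 qHTS format. MDA-kb2 (MMTV-luc, AR/GR responsive) + cpd + 0.5 nM R1881 final, 16 hr 37C/0% CO2 → CellTiter-Fluor 30 min → fluorescence intensity.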

The target of assay [15] is Androgen receptor (Homo sapiens) (UniProt P10275). Kind of assay: qHTS assay to identify small molecule antagonists of the androgen receptor (AR) signaling pathway using the MDA cell line in the presence of 0.5 nM R1881 (AID 1259243). The method, boiled down:
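Antagonist mode quantitative HTS in MDA-kb2 MMTV-luciferase cells, agonist R1881 at 0.5 nM final, 16 hr exposure at 37C and 0% CO2, luminescent detection.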

In assay [16] the target is Estrogen receptor (Homo sapiens) (UniProt P03372). Kind of assay: qHTS assay to identify small molecule antagonists of the estrogen receptor alpha (ER-alpha) signaling pathway using the BG1 cell line in the presence of 0.1 nM 17-beta-estradiol (AID 1259244). The method, boiled down:
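Reporter is a stably transfected luciferase under four estrogen responsive elements in VM7Luc4E2 cells expressing native full-length ER-alpha; inhibition of 0.1 nM (final) 17beta-estradiol-driven signal over 22 h is read by luminescence.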

Assay [17] in a line: qHTS assay to identify small molecule HDAC inhibitors (AID 1259364).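 Also: wild-type HCT-116 cells with endogenous class I/II HDAC activity; top concentration of the series differs between compounds; % is scaled to controls: 0 for no effect and ±100 for the full control effect; nearly all actives have a fitted effect of over 45% in size.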 In outline:
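Quantitative high-throughput format: overnight-seeded HCT-116 cells got compounds for 2 hr at 37C; HDAC-Glo I/II reagent added, 30 min RT, luminescence measured.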

Assay [18] is described as follows: qHTS assay to identify small molecule HDAC inhibitors - cell viability counter screen (AID 1259365). In outline: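 HCT-116 (wild type), 1,500 cells/well, overnight 37C/5% CO2; compound in DMSO 2hr; CellTiter-Glo 30min RT; luminescence read.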
Assay [19] is described as follows: qHTS RealTime-Glo MT Cell Viability Assay in HEK293 cells - 0 hour (AID 1224880). In outline:
as §4

A short description of assay [20]: qHTS assay to identify small molecule phospholipidosis (PLD) inducers (AID 1259344; active = well fitted curve in the direction sought with a large enough effect; an effect the other way counts as inactive or inconclusive; also: % is scaled to controls: 0 for no effect and ±100 for the full control effect). The method, boiled down:
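Phospholipid accumulation was scored by imaging: fixed, Hoechst-counterstained HepG2 cells stained with LipidTOX Red after 24 h compound exposure at 37 C. Read-outs were pit count and pit intensity per well or per cell, with amiodarone and DMSO controls.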

Unmarked numbers belong to inactive results. Results filed as inconclusive are left out. Calls of active or inactive are those of the source. Unless noted, calls follow the shape of the dose curve; as a rule, active = well fitted curve in the direction sought with a large enough effect in the repeat runs; inconclusive = weak or mixed curves; inactive = no such curve, though single readings can be large; an effect the other way counts as inactive or inconclusive.

Estrogen receptor (Homo sapiens), sequence (P03372 whole entry, looked up): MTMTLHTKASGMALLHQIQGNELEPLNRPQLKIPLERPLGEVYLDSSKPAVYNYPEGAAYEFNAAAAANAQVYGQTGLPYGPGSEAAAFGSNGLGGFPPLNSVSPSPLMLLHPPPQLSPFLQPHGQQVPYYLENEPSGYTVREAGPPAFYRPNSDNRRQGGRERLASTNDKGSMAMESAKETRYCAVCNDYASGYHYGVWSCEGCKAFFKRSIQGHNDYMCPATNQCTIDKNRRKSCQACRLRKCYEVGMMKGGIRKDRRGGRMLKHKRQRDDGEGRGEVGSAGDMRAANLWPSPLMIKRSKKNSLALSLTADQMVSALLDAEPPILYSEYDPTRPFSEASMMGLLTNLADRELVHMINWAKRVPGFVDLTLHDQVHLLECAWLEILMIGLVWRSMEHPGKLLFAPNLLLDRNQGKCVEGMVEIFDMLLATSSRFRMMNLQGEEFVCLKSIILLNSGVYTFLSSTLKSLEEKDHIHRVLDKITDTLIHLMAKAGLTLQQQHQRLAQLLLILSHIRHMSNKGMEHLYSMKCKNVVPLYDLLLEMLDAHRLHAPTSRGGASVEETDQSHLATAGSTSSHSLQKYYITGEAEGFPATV
Androgen receptor (Homo sapiens), sequence (P10275 whole entry, looked up): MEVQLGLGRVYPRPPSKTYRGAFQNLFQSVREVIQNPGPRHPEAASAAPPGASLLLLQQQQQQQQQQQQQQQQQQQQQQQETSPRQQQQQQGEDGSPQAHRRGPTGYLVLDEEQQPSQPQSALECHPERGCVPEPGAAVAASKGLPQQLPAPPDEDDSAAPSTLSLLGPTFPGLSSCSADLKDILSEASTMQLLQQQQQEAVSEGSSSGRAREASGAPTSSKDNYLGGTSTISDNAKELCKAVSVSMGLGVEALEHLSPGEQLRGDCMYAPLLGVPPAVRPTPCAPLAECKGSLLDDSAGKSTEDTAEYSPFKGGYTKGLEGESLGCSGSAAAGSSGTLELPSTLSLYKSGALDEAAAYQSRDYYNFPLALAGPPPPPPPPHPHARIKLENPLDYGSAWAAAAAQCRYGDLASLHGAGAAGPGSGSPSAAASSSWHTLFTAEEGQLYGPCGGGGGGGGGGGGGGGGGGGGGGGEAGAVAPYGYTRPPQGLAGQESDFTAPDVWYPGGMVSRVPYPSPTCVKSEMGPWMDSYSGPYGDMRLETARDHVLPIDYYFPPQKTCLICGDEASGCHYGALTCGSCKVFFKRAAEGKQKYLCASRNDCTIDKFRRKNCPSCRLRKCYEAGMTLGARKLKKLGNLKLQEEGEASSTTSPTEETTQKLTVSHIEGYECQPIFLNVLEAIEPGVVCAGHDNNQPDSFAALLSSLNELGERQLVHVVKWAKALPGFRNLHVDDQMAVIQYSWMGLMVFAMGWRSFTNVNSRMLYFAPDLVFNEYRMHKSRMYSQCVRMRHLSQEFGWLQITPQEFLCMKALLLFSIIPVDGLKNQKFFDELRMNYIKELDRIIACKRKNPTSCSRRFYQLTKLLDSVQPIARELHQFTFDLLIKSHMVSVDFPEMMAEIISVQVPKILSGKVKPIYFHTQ

With `CC(=O)O[C@@H]1CC2C3CCc4cc(OC(=O)c5ccccc5)ccc4C3CCC2(C)[C@H]1OC(C)=O` (stereo partly specified), the Potency entry in assay [1], in [2], in assay [3], in [4], in [5] and in assay [6] was “inactive” in each case. The Potency result in assay [10], in assay [11], in assay [12] and in assay [17] was “inactive” each time. The outcome in assay [7], in assay [8], in assay [9], in assay [13], in assay [14] and in [16] was inactive. Besides, the compound was called inactive in [18]. Further, the Potency in assay [15] was 10.6 µM (active).
`Cc1ccc(NC(N)=O)cc1`: the Potency result in assay [1], in [19], in assay [3], in assay [4], in assay [5] and in assay [6] was “inactive” throughout. In addition, the Potency result in assay [10], in [11], in assay [12] and in assay [17] was “inactive” each time. For the same compound, the call in assay [7], in assay [8], in assay [9], in assay [13], in assay [14] and in assay [16] was inactive. In addition, the result in [18] was inactive.
`C[C@@H]1NC(=O)[C@@H](N)CNC(=O)[C@H](C2CCNC(N)=N2)NC(=O)/C(=C/NC(N)=O)NC(=O)[C@H](CNC(=O)C[C@@H](N)CCCN)NC1=O` (stereo partly specified): the cytotoxicity is -1.91% [at 0.29 µM] in [1] and -4.92% [at 0.29 µM] in [4]. Also, the cytotoxicity increase in assay [2] was -3.78% [at 0.29 µM]; in assay [3] it was 19.4% [at 0.29 µM]; in [5] it was -3.17% [at 0.29 µM]; in [6] it was 6.36% [at 0.29 µM]; in assay [12] it was -1.65% [at 0.29 µM]. For the same compound, the activity change, negative = cytotoxic in [7] was 5.82% [at 0.29 µM]. Besides, the activity change, negative = cytotoxicity is 0.653% [at 0.29 µM] in [8]; 0.186% [at 0.29 µM] in [9]; 5.25% [at 0.29 µM] in assay [11]; 6.75% [at 0.349 µM] in [13]; -0.0427% [at 0.349 µM] in assay [18]. For the same compound, in assay [10], the activity change was 17.5% [at 0.29 µM, stronger effect = higher value]. In addition, the viability change, negative = cytotoxic in [14] was 2.87% [at 0.349 µM]. Also, the Potency result in assay [20] is “inactive”. The activity change, negative = inhibition in [17] was -0.0991% [at 0.349 µM].
Turning to `COC(=O)c1c(C)cc(O)c(C)c1O`, the Potency result in [1], in assay [2], in assay [3], in assay [4], in assay [5] and in assay [6] was “inactive” each time. Moreover, the Potency entry in assay [10], in assay [11], in assay [12] and in assay [17] was “inactive” in each case. In addition, the result in assay [7], in assay [9], in assay [13], in assay [14], in [16] and in assay [18] was inactive.
As to `C=CC(C)(CCC=C(C)C)OC(=O)C(C)C` (stereo unspecified), the Potency entry in assay [1], in assay [2], in [3], in assay [4], in assay [5] and in assay [6] was “inactive” each time. For the same compound, the Potency entry in [10], in [11], in assay [12] and in assay [17] was “inactive” throughout. For the same compound, the outcome in assay [7], in assay [8], in [9], in assay [13], in assay [14] and in assay [18] was inactive.
Consider `C[C@@H]1CC[C@@]2(OC1)O[C@H]1C[C@H]3[C@@H]4CC[C@H]5C[C@@H](O)CC[C@]5(C)[C@H]4CC(=O)[C@]3(C)[C@H]1[C@@H]2C`, for which the cytotoxicity was -7.96% [at 6.97 µM] in assay [1] and 2.51% [at 6.97 µM] in [4]. The cytotoxicity increase was -2.78% [at 6.97 µM] in assay [2]; -0.706% [at 6.97 µM] in assay [3]; -3.63% [at 6.97 µM] in assay [5]; -0.568% [at 6.97 µM] in assay [6]; -0.434% [at 6.97 µM] in [12]. Further, the activity change, negative = cytotoxic in assay [7] is 0.914% [at 6.97 µM]. Moreover, the activity change, negative = cytotoxicity in assay [8] is -0.905% [at 6.97 µM]; in [9] it was 2.92% [at 6.97 µM]; in assay [11] it was 5.89% [at 6.97 µM]; in assay [13] it was -0.428% [at 8.39 µM]; in assay [18], 4.19% [at 8.39 µM]. Further, the activity change in assay [10] was -0.0716% [at 6.97 µM, stronger effect = higher value]. Also, in assay [14], the viability change, negative = cytotoxic was 4.91% [at 8.39 µM]. Moreover, the activity change, negative = inhibition in assay [16] is 0.329% [at 8.39 µM]. The Potency result in assay [20] was “inactive”.

For the origin of these results see PubChem BioAssay (Tox21).
